For two molecules, inhibition results are on record in PubChem BioAssay AID720631 (The Scripps Research Institute Molecular Screening Center, 2013).

The target of this assay is Fibrinogen beta chain (Homo sapiens) (UniProt P02675). The assay is described as follows: Tn6 displacement from DD(E) complex – biochemical, fluorescence polarization, human fibrin, Tn6 probe, confirmation (AID 720631).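 Also: 0% = plate median of compound wells and 100% = inhibitor peptide control.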 To be noted: FP displacement of TRITC-Tn6 peptide from DD(E); at 8.3 µM; hits give high values. In general terms: Polarisation of emitted light reports the rotation of a fluorescent probe.
Fibrinogen beta chain (Homo sapiens), sequence (P02675 whole entry, looked up): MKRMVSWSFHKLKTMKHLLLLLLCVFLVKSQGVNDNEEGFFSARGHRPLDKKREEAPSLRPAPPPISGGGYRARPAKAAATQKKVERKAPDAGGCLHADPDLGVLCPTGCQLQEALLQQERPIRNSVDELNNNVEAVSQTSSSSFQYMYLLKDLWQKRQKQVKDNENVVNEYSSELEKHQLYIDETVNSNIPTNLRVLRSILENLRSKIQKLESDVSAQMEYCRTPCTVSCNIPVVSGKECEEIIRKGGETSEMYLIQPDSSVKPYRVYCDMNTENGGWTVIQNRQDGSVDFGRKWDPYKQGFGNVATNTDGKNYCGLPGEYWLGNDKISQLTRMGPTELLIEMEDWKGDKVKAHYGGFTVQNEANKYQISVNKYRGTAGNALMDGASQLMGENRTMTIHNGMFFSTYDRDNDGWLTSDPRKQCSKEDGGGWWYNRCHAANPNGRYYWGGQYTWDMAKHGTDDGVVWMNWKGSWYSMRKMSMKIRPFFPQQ

This is one part of the list. Values without a mark were called inactive.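 The calls were made as follows: active = inhibition above the mean of compounds lying within the control limits plus 3 SD (cut at about 16% in these data); inactive = the rest.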

Turning to `Cc1cc(N2CCNC[C@@H]2C)ccc1N1CC[C@H](O)C1`, the inhibition was 2.65%.
To `COc1ccc2c(c1O)-c1cccc3c1[C@@H](C2)N(C)CC3` belongs -8.1%.

One may read the inhibition as the drop in the measured response relative to a control, in per cent.
